Reference: the supplement of paper PMC10849652
About 7,900 targets were measured; listed, in parts, are those with a hit and a random draw of the rest. About 0.6% of all pairs of compound and target were hits.

Key:
Experiment in all cases: log2 fold change, soluble protein after heating vs DMSO (PISA); higher = thermal stabilisation; K562 cells, 10 uM, 30 min; active = over 0.2 and 3.5 SD of the protein, either way, in both replicates (recomputed)
erlotinib = compound: C#Cc1cccc(Nc2ncnc3cc(OCCOC)c(OCCOC)cc23)c1 [erlotinib]
Outline: (§1)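 K562 cells at 2×10^6 cells/mL were given 10 μM compound for 30 min. Aliquots then went through 3 min of heating across 48°C-58°C, were pooled, and were extracted in PBS with 0.5% NP-40 at 4°C, and the supernatant after 21,000xg for 90 min was quantified by TMTpro 16plex LC-MS/MS with channel sums equalised. Thermal stability relative to control samples, from duplicates, is given as log2 fold change.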

[1] = compound: C/C(=N\NC(=O)C1=CC(=CC=C1)S(=O)(=O)N2CCOCC2)/C3=C(C=CC(=C3)Cl)O
Outline: as §1

[2] = compound: C1=CC(=C(C=C1Cl)C2=NC3=NC=CN=C3C(=N2)NC4=CC=NC=C4)F
Outline: as §1

[3] = compound: C1=CC(=CC=C1C2=NC3=C(N2)C=C(C=C3)C(=O)N)OC4=CC=C(C=C4)Cl
Outline: as §1

[4] = compound: C1=CC2=C(C=CC(=C2)/C=C\3/C(=O)NC(=NCC4=CC=CS4)S3)N=C1
Outline: as §1

[5] = compound: C1=CC2=NC=CN=C2C=C1/C=C/3\C(=O)NC(=O)S3
Outline: as §1

[6] = compound: C1=CC=C(C=C1)C2=NC(=C(N2)C3=CC=NC=C3)C4=CC(=C(C=C4)Cl)O
Outline: as §1

[7] = compound: C1=CC=C2C(=C1)C3=NNC4=CC=CC(=C43)C2=O
Outline: as §1

[8] = compound: C1CCN(C1)C(=O)NC2=CC=CC(=C2)NC3=NC=C(C(=N3)NCCC4=CN=CN4)Br
Outline: as §1

[9] = compound: C1CN(CCC1(CC2=CC=C(C=C2)Cl)N)C3=NC=NC4=C3C=CN4
Outline: as §1

Measured: log2 fold change

SLC9A6 isoform 2 (UniProt Q92581)
UniProt Q92581, sequence (Q92581 whole entry, looked up): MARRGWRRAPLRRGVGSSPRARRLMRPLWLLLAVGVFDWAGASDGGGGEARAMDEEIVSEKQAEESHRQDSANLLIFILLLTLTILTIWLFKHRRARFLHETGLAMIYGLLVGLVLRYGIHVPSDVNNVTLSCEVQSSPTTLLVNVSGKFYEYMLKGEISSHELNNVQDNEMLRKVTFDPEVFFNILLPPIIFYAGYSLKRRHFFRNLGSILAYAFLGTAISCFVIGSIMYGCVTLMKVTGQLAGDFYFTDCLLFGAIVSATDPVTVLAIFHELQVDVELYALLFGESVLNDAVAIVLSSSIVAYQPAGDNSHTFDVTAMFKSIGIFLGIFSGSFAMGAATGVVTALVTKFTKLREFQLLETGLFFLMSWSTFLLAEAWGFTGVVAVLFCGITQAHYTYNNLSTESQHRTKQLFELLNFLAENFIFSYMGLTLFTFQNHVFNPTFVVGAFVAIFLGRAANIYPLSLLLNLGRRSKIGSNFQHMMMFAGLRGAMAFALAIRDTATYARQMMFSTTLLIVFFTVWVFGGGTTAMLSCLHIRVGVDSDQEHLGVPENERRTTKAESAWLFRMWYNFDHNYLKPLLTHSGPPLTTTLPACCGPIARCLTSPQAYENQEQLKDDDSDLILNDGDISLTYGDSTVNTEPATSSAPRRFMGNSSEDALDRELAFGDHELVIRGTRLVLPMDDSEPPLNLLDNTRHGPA
inactive: erlotinib -0.024 | [1] 0.014 | [2] 0.053 | [3] 0.026 | [4] -0.009 | [5] 0.029 | [6] -0.04 | [7] -0.056 | [8] -0.013 | [9] 0.031

SRSF2 (UniProt Q01130)
inactive: erlotinib -0.003 | [1] -0.034 | [2] -0.13 | [3] 0.02 | [4] -0.029 | [5] -0.032 | [6] -0.038 | [7] -0.032 | [8] 0.041 | [9] -0.027

TBCD (UniProt Q9BTW9)
UniProt Q9BTW9, sequence (Q9BTW9 whole entry, looked up): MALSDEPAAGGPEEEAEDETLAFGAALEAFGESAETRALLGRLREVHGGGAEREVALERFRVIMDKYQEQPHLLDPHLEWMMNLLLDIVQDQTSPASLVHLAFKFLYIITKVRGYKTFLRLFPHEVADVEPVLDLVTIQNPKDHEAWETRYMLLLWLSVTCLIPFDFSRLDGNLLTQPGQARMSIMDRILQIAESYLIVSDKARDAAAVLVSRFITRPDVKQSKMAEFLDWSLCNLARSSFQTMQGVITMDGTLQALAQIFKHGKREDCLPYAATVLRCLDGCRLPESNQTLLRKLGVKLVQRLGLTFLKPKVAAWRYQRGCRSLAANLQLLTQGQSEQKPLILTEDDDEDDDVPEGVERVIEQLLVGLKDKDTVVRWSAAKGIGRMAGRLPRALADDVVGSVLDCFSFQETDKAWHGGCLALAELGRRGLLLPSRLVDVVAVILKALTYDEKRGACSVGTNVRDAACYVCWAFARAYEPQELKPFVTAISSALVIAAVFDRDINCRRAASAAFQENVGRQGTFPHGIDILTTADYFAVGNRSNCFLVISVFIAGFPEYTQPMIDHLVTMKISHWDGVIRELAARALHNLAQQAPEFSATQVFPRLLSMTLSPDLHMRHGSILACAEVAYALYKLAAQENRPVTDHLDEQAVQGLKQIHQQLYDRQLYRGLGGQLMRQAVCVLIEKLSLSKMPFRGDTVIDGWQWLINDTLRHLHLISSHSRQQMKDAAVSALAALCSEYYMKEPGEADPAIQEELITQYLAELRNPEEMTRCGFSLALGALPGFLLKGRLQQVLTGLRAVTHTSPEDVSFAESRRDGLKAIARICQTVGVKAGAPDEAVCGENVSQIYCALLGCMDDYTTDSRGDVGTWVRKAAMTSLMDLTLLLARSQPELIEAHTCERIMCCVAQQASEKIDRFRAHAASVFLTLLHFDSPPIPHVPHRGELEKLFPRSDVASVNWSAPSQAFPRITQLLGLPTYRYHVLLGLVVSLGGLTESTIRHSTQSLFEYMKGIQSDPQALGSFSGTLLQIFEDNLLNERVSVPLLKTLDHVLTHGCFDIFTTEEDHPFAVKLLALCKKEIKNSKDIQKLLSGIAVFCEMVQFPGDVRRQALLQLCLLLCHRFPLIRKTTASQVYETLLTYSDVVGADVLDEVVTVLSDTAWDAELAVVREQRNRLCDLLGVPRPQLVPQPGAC
inactive: erlotinib 0.022 | [1] 0.06 | [2] 0.059 | [3] 0.022 | [4] 0.069 | [5] 0.029 | [6] -0.025 | [7] -0.01 | [8] -0.016 | [9] -0.021

THADA (UniProt Q6YHU6)
inactive: erlotinib 0.039 | [1] 0.068 | [2] 0.03 | [3] 0.035 | [4] 0.071 | [5] 0.007 | [6] 0.029 | [7] -0.002 | [8] -0.011 | [9] -0.006

SREK1 isoform 2 (UniProt Q8WXA9)
UniProt Q8WXA9, sequence (Q8WXA9 whole entry, looked up): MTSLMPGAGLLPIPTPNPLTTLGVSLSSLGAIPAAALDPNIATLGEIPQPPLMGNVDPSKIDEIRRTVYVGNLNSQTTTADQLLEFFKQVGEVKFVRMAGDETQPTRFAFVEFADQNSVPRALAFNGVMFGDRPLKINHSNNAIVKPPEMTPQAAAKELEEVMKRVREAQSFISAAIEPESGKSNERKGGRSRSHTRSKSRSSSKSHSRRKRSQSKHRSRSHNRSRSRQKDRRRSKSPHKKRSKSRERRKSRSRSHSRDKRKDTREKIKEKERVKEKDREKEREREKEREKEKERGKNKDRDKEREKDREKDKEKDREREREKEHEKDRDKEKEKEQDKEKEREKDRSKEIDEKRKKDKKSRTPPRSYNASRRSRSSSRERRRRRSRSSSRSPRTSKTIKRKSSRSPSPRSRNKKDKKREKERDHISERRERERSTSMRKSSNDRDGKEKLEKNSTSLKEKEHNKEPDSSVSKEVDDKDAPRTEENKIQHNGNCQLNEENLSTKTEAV
inactive: erlotinib -0.036 | [1] 0.1 | [2] -0.019 | [3] 0.12 | [4] -0.149 | [5] -0.084 | [6] 0.233 | [7] -0.096 | [8] -0.126 | [9] -0.24

STARD7 (UniProt Q9NQZ5)
inactive: erlotinib -0.021 | [1] 0.084 | [2] 0.024 | [3] 0.086 | [4] 0.031 | [5] 0.009 | [6] 0.017 | [7] 0.067 | [8] 0.006 | [9] -0.029

SMIM20 isoform 2 (UniProt Q8N5G0)
UniProt Q8N5G0, sequence (Q8N5G0 whole entry, looked up): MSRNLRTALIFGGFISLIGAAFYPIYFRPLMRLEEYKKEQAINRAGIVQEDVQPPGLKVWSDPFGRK
inactive: erlotinib -0.039 | [1] -0.111 | [3] 0.054 | [4] -0.088 | [5] 0.088 | [6] 0.023 | [7] -0.051 | [8] -0.016 | [9] -0.06
active: [2] 0.427

STOM (UniProt P27105)
inactive: erlotinib -0.027 | [1] -0.087 | [2] -0.011 | [3] 0.1 | [4] 0.054 | [5] 0.04 | [6] -0.188 | [7] -0.038 | [8] 0.004 | [9] -0.079

SNX6 (UniProt Q9UNH7)
inactive: erlotinib 0.093 | [1] 0.056 | [2] 0.035 | [3] 0.017 | [4] 0.042 | [5] -0.057 | [6] -0.053 | [7] -0.159 | [8] 0.053 | [9] -0.018

TLK1 (UniProt Q9UKI8)
inactive: erlotinib 0.012 | [1] 0.038 | [2] 0.041 | [3] -0.012 | [4] 0.042 | [5] 0.005 | [6] 0.01 | [7] -0.034 | [8] -0.032 | [9] -0.014

SUOX (UniProt P51687)
inactive: erlotinib 0.044 | [1] 0.047 | [2] 0.046 | [3] -0.01 | [4] 0.027 | [5] 0.036 | [6] -0.112 | [7] -0.004 | [8] 0.013 | [9] 0.087

SRFBP1 (UniProt Q8NEF9)
UniProt Q8NEF9, sequence (Q8NEF9 whole entry, looked up): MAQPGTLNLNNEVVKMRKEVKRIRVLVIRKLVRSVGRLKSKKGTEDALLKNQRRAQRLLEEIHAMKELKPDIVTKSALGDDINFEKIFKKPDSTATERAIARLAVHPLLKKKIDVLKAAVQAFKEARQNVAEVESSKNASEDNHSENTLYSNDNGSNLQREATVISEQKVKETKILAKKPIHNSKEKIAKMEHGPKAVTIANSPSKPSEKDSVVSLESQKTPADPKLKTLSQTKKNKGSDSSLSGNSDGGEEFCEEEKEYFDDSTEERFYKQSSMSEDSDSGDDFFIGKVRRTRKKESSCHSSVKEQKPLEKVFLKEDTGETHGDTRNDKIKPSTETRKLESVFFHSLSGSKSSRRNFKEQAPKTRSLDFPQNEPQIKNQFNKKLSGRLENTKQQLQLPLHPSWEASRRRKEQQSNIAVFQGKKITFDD
inactive: erlotinib -0.256 | [1] -0.082 | [2] -0.114 | [3] 0.039 | [4] -0.03 | [5] 0.104 | [6] -0.08 | [7] 0.082 | [8] 0.069 | [9] -0.065

SYNE1 (UniProt Q8NF91)
inactive: erlotinib 0.155 | [2] 0.07 | [3] -0.132 | [4] 0.132 | [5] -0.02 | [6] 0.058 | [7] 0 | [8] -0.038 | [9] 0.172
active: [1] -0.499

ST3GAL2 (UniProt Q16842)
inactive: erlotinib 0.032 | [1] 0.07 | [2] -0.069 | [3] 0.009 | [4] -0.085 | [5] -0.052 | [6] -0.057 | [7] 0.045 | [8] -0.024 | [9] 0.108

SUPT5H (UniProt O00267)
inactive: erlotinib 0.05 | [1] 0.084 | [2] 0.065 | [3] 0.011 | [4] 0.017 | [5] 0.021 | [6] 0.02 | [7] 0.006 | [8] -0.017 | [9] 0.011

SLC35A1 (UniProt P78382)
inactive: erlotinib 0.014 | [1] -0.126 | [2] 0.05 | [3] -0.008 | [4] 0.082 | [5] -0.017 | [6] -0.043 | [7] -0.061 | [8] -0.052 | [9] 0.077

SLC25A36 (UniProt Q96CQ1)
inactive: erlotinib -0.077 | [1] 0.008 | [2] -0.083 | [3] 0.003 | [4] 0.031 | [5] 0.102 | [6] -0.104 | [7] -0.034 | [8] 0.053 | [9] 0.068

TBC1D10B (UniProt Q4KMP7)
inactive: erlotinib -0.013 | [1] 0.063 | [2] -0.018 | [3] 0.039 | [4] -0.008 | [5] 0.036 | [6] -0.033 | [7] -0.109 | [8] -0.024 | [9] -0.033

SYF2 (UniProt O95926)
inactive: erlotinib -0.042 | [1] -0.054 | [2] -0.052 | [3] 0.05 | [4] -0.054 | [5] 0.069 | [6] 0.023 | [7] -0.097 | [8] -0.024 | [9] 0.122

TBK1 (UniProt Q9UHD2)
UniProt Q9UHD2, sequence (Q9UHD2 whole entry, looked up): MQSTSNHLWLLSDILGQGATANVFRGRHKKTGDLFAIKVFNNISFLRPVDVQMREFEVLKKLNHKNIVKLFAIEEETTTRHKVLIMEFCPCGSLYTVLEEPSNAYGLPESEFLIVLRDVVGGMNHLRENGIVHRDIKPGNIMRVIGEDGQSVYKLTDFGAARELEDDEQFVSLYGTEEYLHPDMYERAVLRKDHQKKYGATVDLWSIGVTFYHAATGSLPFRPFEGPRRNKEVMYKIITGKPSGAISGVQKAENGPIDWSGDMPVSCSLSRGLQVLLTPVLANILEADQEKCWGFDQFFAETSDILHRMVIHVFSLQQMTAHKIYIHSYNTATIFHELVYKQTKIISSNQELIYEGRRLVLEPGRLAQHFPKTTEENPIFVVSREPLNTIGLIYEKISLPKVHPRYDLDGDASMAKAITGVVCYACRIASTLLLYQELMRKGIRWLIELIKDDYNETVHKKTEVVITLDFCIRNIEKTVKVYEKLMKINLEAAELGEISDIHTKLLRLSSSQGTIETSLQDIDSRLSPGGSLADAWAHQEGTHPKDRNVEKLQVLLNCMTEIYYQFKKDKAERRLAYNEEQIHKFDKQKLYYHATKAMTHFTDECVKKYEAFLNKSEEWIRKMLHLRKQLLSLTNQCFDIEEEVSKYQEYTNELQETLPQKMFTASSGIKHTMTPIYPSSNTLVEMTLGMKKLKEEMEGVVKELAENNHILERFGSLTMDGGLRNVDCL
inactive: erlotinib -0.042 | [1] 0.009 | [2] 0.003 | [3] -0.048 | [4] 0.044 | [5] 0.026 | [6] -0.082 | [7] 0.009 | [8] 0.029 | [9] -0.105

SLC44A2 isoform 2 (UniProt Q8IWA5)
UniProt Q8IWA5, sequence (Q8IWA5 whole entry, looked up): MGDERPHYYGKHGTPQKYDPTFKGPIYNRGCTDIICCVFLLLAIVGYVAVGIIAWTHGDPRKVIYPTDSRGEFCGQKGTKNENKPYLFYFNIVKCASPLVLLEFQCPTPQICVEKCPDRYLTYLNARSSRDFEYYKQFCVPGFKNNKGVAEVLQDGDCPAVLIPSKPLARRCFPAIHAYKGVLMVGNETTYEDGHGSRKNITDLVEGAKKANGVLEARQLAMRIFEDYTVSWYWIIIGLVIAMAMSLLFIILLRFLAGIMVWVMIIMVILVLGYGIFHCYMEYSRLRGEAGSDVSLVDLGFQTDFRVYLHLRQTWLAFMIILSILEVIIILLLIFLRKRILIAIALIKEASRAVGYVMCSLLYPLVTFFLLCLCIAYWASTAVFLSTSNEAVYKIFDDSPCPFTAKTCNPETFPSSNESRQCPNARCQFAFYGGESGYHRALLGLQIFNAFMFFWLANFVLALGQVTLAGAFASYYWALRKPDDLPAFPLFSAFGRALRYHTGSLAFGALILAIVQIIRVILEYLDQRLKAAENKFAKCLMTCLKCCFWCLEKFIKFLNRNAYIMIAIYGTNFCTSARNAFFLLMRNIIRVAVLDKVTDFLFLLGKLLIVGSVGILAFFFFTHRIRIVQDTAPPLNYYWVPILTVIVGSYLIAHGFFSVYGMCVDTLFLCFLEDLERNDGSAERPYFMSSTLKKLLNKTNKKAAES
inactive: erlotinib 0.059 | [1] 0.028 | [2] -0.059 | [3] -0.054 | [4] 0.019 | [5] -0.096 | [6] 0.073 | [7] -0.065 | [8] -0.105 | [9] 0.01

TFAM (UniProt Q00059)
UniProt Q00059, sequence (Q00059 whole entry, looked up): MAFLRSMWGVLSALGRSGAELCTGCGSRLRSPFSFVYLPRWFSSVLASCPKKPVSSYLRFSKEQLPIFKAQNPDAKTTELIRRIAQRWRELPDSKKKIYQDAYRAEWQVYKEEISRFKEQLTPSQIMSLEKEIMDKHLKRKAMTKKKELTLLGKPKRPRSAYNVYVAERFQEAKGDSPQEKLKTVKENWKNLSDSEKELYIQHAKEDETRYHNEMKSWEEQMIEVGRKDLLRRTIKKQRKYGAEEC
inactive: erlotinib -0.085 | [1] -0.071 | [2] -0.127 | [3] 0.031 | [4] -0.009 | [5] -0.022 | [6] -0.068 | [7] -0.05 | [8] 0.06 | [9] -0.078

SNRPB2 (UniProt P08579)
UniProt P08579, sequence (P08579 whole entry, looked up): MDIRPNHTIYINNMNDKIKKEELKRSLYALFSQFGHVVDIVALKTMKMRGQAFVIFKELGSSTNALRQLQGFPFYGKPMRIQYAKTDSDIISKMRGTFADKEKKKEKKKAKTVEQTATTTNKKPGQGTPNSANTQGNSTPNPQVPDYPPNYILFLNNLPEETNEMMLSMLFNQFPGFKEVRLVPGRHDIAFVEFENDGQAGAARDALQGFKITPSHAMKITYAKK
inactive: erlotinib -0.032 | [1] -0.056 | [2] -0.01 | [3] -0.019 | [4] -0.034 | [5] 0.042 | [6] -0.054 | [7] -0.015 | [8] 0.057 | [9] -0.026

SLC7A6 (UniProt Q92536)
inactive: erlotinib -0.051 | [1] 0.232 | [2] -0.161 | [3] 0.026 | [4] -0.001 | [5] 0.034 | [6] 0.008 | [7] -0.033 | [8] -0.004 | [9] 0.135

SNX3 (UniProt O60493)
UniProt O60493, sequence (O60493 whole entry, looked up): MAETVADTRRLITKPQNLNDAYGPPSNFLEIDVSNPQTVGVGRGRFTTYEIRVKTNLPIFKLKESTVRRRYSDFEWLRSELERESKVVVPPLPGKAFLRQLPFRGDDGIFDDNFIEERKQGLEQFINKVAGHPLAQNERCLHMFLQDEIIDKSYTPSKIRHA
inactive: erlotinib 0.129 | [1] 0.074 | [2] -0.056 | [3] -0.052 | [4] 0.078 | [5] -0.058 | [6] 0.123 | [7] -0.136 | [8] 0.026 | [9] -0.068

SYMPK (UniProt Q92797)
inactive: erlotinib -0.005 | [1] 0.179 | [2] 0.005 | [3] -0.114 | [4] 0.189 | [5] 0.033 | [6] 0.093 | [7] -0.065 | [8] -0.101 | [9] 0.04

SRSF4 (UniProt Q08170)
inactive: erlotinib -0.054 | [1] 0.015 | [2] -0.325 | [3] 0.05 | [4] -0.155 | [5] -0.072 | [6] -0.024 | [7] -0.109 | [8] 0.007 | [9] -0.254

SNX1 (UniProt Q13596)
inactive: erlotinib 0.048 | [1] 0.034 | [2] 0.009 | [3] 0.055 | [4] 0.005 | [5] -0.035 | [6] -0.024 | [7] -0.118 | [8] 0.017 | [9] -0.03

SPINDOC (UniProt Q9BUA3)
inactive: erlotinib -0.013 | [1] -0.017 | [2] -0.01 | [3] -0.044 | [4] 0.036 | [5] 0.074 | [6] -0.063 | [7] -0.066 | [8] -0.129 | [9] 0.09

TFRC (UniProt P02786)
inactive: erlotinib 0.002 | [1] 0.017 | [2] 0.022 | [3] 0.006 | [4] 0.037 | [5] 0.027 | [6] 0.023 | [7] -0.011 | [8] 0.006 | [9] 0.055
